Measurements from PubChem BioAssay.
Where “and” joins values, the source holds several entries; their conditions need not be identical. Identical values can stand only once. Records with an inconclusive call do not appear. For part of these data: Potency and affinity values are given separately. Calls of active or inactive are those of the source. Unless noted, no rule for the calls is given here.

What was measured:
[1] = suppressors of polyQ aggregation in yeast, 75Q-TubU reporter (AID 1593); details: Yeast 75Q polyglutamine aggregation reporter
[2] = rescue of polyQ-huntingtin neuronal dysfunction in worms, whole organism, C. elegans mechanosensory neurons, N-terminal huntingtin (AID 1599); details: touch response, stronger effect = higher value
[3] = inhibitors of mitochondrial cytochrome c release, biochemical, purified mitochondria (AID 1603); details: stronger effect = lower value;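 also: mouse liver mitochondria challenged with calcium chloride; signal normalized to the plate average as 100%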
[4] = inhibitors of polyQ protein aggregation (AID 1604); details: polyglutamine-induced protein aggregation inhibition assay; stronger effect = higher value; tested at 2.5 µM
[5] = enhancers of glutamate uptake in motor neurons, MN-1 cell line (AID 1612); details: MN-1 motor neuron cells, stronger effect = higher value;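 also: tested at 1 µM final; 0% = mean of DMSO vehicle wells on each plate; positive means more glutamate uptake than control and negative means less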
[6] = reducers of polyQ inclusions in PC12 cells, cell-based, NGF-treated PC12, GFPQ80 (AID 1614); details: PC12 NGF-treated GFP-polyQ80 inclusion reduction;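 also: lower means fewer inclusions and 0 means no inclusions at all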
[7] = suppressors of polyglutamine aggregation in yeast, 75Q-TubH (AID 1616); details: S. cerevisiae 75Q-TubH polyglutamine aggregation suppression; stronger effect = higher value
[8] = liver-stage malaria parasite growth inhibition, primary screen, cell-based, HepG2, luciferase luminescence, HepG2 viability (AID 624349; in the data active = parasite load remaining mostly below about 12%, no sharp cut-off; inactive = mostly above about 10%;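 also: 100% = mean of DMSO negative control wells on the same plate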); details: P. berghei liver stage in HepG2, luciferase luminescence, concentration not given here; parasite load remaining: stronger effect = lower value; viability: measured here: HepG2 viability without parasites
[9] = differential killing of epithelial or mesenchymal cells, primary screen, imaging, PC-3E GFP, TEM4-18 mCherry, co-culture (AID 1345086;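 active = compounds killing one labelled cell type while sparing the other, by normalised counts and ratio limits, not self-fluorescent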;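 as to all read-outs here: cells exposed to compound for 72 h before imaging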;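 as to red/green cell ratio (normalised): normalised mesenchymal count divided by normalised epithelial count so high means epithelial killing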); details: imaging cell counts, at 1 µM; for red/green cell ratio (normalised): actives lie on both sides
[10] = sensitizers of A549 cells to miR-34 induction, primary screen, imaging, A549 dox-inducible miR-34, nuclei and caspase counts (AID 1347080;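 active = compounds whose cell count with miR-34 switched on is under 0.7 times the count with it off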); details: A549 miR-34 inducible, Hoechst nuclei count, 48 h
[11] = circadian clock period modulators, cell-based, LOPAC library, luminescence reporter (AID 2774); details: circadian reporter cells, at 7 µM, actives lie on both sides;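 also: values are relative to mean of DMSO wells on each plate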
[12] = test system: Hepatitis C virus NS3 helicase; test: HCV NS3 helicase inhibitors, primary screen, biochemical, fluorescence polarization, LOPAC1280 library (AID 687035; in the data active = inhibition above about 37%); details: Purified HCV NS3 helicase, Cy5-dT15 ssDNA binding fluorescence polarization; stronger effect = higher value; concentration not given here
[13] = Cy5 fluorescence quenching or enhancement artefacts, artefact control for HCV NS3 helicase inhibitor project, biochemical, LOPAC1280 (AID 687037); details: Cy5-DNA-NS3h complex fluorescence interference counterscreen
[14] = test system: Aerobactin synthetase IucA (Klebsiella pneumoniae); test: IucA aerobactin synthetase inhibitors, biochemical, Tocris library, absorbance (AID 1345561); details: purified IucA enzyme assay, absorbance (OD) read-out; stronger effect = lower value;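 tested at 8 µM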;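 also: 100% = enzyme without compound and 0% = no enzyme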
[15] = test system: Aerobactin synthetase IucA (Klebsiella pneumoniae, hypervirulent); test: IucA enzyme inhibition, biochemical, LOPAC library, absorbance readout (AID 1346212); details: IucA enzyme assay, absorbance (OD) readout; stronger effect = lower value;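 tested at 8 µM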;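 also: 100% = no compound wells and 0% = no enzyme wells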
[16] = growth inhibition of DIPG glioma cells, dose response, cell-based, SU-DIPG-XVII, MIPE5.0, CellTiter-Glo, qHTS (AID 1347060; cut-off not given, nearly all actives have AC50 up to about 26 µM); details: SU-DIPG-XVII viability, CellTiter-Glo ATP luminescence
[17] = growth inhibition of DIPG glioma cells, dose response, cell-based, JHH-DIPG-1, MIPE4.0, CellTiter-Glo, qHTS (AID 1347062; cut-off not given, nearly all actives have AC50 up to about 27 µM); details: JHH-DIPG-1 viability, CellTiter-Glo ATP luminescence
[18] = growth inhibition of DIPG glioma cells, dose response, cell-based, SU-DIPG-XIII, MIPE5.0, CellTiter-Glo, qHTS (AID 1347064; cut-off not given, nearly all actives have AC50 up to about 23 µM); details: SU-DIPG-XIII viability, CellTiter-Glo ATP luminescence
[19] = viability loss in pontine glioma line – cell-based, SU-DIPG-XXV, MIPE5.0, CellTiter-Glo, qHTS, dose response (AID 1347065; cut-off not given, nearly all actives have AC50 up to about 26 µM;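 also: cells exposed to compound for 48 hours before ATP readout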); details: CellTiter-Glo ATP luminescence
[20] = SU-DIPG-VI glioma cell viability, MIPE4.0 library, CellTiter-Glo luminescence, qHTS (AID 1347066; cut-off not given, nearly all actives have AC50 up to about 30 µM;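 also: cells exposed to compound for 48 hours before readout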); details: CellTiter-Glo ATP luminescence
[21] = JHH-DIPG-1 glioma cell viability, MIPE5.0 library, CellTiter-Glo luminescence, qHTS (AID 1347067; cut-off not given, nearly all actives have AC50 up to about 26 µM;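 also: cells exposed to compound for 48 hours before readout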); details: JHH-DIPG-1 glioma viability, CellTiter-Glo ATP luminescence
[22] = SU-DIPG-XXV glioma cell viability, MIPE5.0 library, qHTS (AID 1347068; cut-off not given, nearly all actives have IC50 up to about 30 µM)
[23] = inhibitors of Cryptococcus chitosan production, flow cytometry, Cibacron Brilliant Red staining (AID 1347148); details: Cryptococcus neoformans chitosan, stronger effect = lower value; at 10 µM unless noted;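 also: compound exposure lasted three days at 37 degrees C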
[24] = phospholipid biosynthesis inhibitors in animal cells, primary screen, cell-based, LOPAC library, screen 4 (AID 1347384); details: phospholipid biosynthesis inhibition screen, at 10 µM
[25] = viability rescue of complex I mutant cybrids, primary screen, cell-based, galactose medium, ATP luminescence (AID 1645843;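 active = z-score of at least 1.8 in each of two replicates, scored against plate mean and spread of sample wells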;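 also: positive z means more ATP and so rescue of galactose-driven cybrid death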); details: complex I mutant cybrid cells, 72 h, stronger effect = higher value
[26] = test system: Aerobactin synthetase IucA (Klebsiella pneumoniae hvKP1); test: Biochemical IucA enzyme inhibition primary screen of the Spectrum library (AID 1346200); details: malachite green pyrophosphate, A620, at 8 µM, stronger effect = lower value;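 also: 100% = wells without compound and 0% = wells lacking enzyme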
[27] = target: Mitogen-activated protein kinase 7 (Homo sapiens) (UniProt Q13164); test: ERK5 transactivation activators in reporter cells, primary screen, cell-based, HTS (AID 1508626;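 active = luciferase signal above three times the same-plate solvent-only control wells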;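 also: luciferase driven by Gal4-ERK5 fusion binding five Gal4 sites before minimal TATA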); details: HeLa Gal4-ERK5 transactivation, 18 h, at 5 µM, stronger effect = higher value
[28] = measured here: epithelial PC-3E GFP cell survival
[29] = measured here: mesenchymal TEM4-18 mCherry cell survival
[30] = measured here: relative caspase fold change +Dox/-Dox
[31] = measured here: total cells with miR-34 induction, stronger effect = lower value
[32] = measured here: total cells without miR-34 induction
[33] = stronger effect = lower value, cell number ratio, induced over uninduced

Sequence of Mitogen-activated protein kinase 7 (Homo sapiens) (Q13164 whole entry, looked up, the tested form may be a part): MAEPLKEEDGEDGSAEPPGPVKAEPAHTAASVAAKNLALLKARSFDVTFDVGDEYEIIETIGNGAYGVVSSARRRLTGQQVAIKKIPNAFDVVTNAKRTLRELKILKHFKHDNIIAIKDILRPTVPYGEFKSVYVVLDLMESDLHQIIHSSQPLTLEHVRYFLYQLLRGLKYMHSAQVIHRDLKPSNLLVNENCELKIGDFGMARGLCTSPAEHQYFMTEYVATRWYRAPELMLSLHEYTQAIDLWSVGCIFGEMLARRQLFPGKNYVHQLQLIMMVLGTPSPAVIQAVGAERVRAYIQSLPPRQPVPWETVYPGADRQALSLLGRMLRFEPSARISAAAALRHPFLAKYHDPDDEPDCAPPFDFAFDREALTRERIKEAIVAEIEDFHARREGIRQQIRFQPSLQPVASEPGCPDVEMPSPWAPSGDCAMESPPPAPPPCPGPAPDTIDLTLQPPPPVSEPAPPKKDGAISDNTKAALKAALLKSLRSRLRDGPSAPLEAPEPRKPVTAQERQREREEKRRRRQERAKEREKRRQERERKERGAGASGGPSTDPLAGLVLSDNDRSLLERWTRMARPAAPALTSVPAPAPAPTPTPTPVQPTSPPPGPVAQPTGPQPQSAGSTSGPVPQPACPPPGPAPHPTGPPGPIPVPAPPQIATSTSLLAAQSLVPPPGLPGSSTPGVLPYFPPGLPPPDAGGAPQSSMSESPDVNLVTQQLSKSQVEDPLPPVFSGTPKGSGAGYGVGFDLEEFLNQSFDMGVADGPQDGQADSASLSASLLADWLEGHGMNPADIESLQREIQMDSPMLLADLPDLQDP

## CC(=O)O[C@H]1C[C@H](O[C@H]2[C@@H](O)C[C@H](O[C@H]3[C@@H](O)C[C@H](O[C@H]4CC[C@@]5(C)C(CCC6C5C[C@@H](O)[C@]5(C)[C@@H](C7=CC(=O)OC7)CC[C@]65O)C4)O[C@@H]3C)O[C@@H]2C)O[C@H](C)[C@H]1O[C@@H]1O[C@H](CO)[C@@H](O)[C@H](O)[C@H]1O (stereo partly specified)
[1]
  score: 1.1
[2]
  rescue above control: 3.88
[3]
  cytochrome c release ratio: 0.86
[4]
  inhibition of aggregation: 100%
[5]
  glutamate uptake change: -5.55%
[6]
  inclusion score: 3
[7]
  aggregation suppression score: 1.31
[8]
  parasite load remaining: 31.4% (inactive) and 0.905% (inactive)
  viability: 50.8% and 15.3%
[9]
  red/green cell ratio (normalised): 0.22 (inactive)
[9]; [28]
  normalised cell number: 0.27
[9]; [29]
  normalised cell number: 0.06
[10]; stronger effect = lower value
  fold change: 0.6 (active)
[10]; [30]
  fold change: 2.31
[10]; [31]
  cell count: 258
[10]; [32]
  cell count: 431

## COC(=O)[C@@H](N)CCCN=C(N)N[N+](=O)[O-]
[11]
  period change: -0.07 h (inactive)
[12]
  inhibition: -2% (inactive)
[13]
  fluorescence ratio (interference): 1 (inactive)
[14]
  remaining activity: 81.5% (inactive)
[15]
  remaining activity: 117% (inactive)
[16]
  outcome: inactive
[17]
  outcome: inactive
[18]
  outcome: inactive
[19]
  outcome: inactive
[20]
  outcome: inactive
[21]
  outcome: inactive
[22]
  outcome: inactive
[10]; stronger effect = lower value
  fold change: 1.06 (inactive) and 1.11 (inactive) and 0.952 (inactive)
[10]; [30]
  fold change: 1.8 and 0.812 and 0.955
[10]; [31]
  cell count: 11200 and 5930 and 8740
[10]; [32]
  cell count: 10600 and 5320 and 9180
[23]
  fold fluorescence: 4.22 [at 214.4 µM] (inactive)
[24]
  outcome: inactive
[25]
  z-score: 0.23 (inactive) and 0.29 (inactive)

## Cc1[nH]c2ccc(O)cc2c1CCN
[11]
  period change: 0.13 h (inactive)
[12]
  inhibition: -6% (inactive)
[13]
  fluorescence ratio (interference): 0.9 (inactive)
[14]
  remaining activity: 104% (inactive)
[15]
  remaining activity: 118% (inactive)
[10]; stronger effect = lower value
  fold change: 1.04 (inactive) and 1.02 (inactive)
[10]; [30]
  fold change: 0.914 and 0.703
[10]; [31]
  cell count: 10800 and 9460
[10]; [32]
  cell count: 10400 and 9310
[24]
  outcome: inactive
[25]
  z-score: 0.345 (inactive) and -0.12 (inactive)

## CCCCCCCCCCNCCC (tested in a mixture with another compound)
[8]
  parasite load remaining: 23% (inactive)
  viability: 92.6%
[9]; counts scaled to control wells, 1 = unselective
  red/green cell ratio (normalised): 0.92 (inactive)
[9]; [28]
  normalised cell number: 1.01
[9]; [29]
  normalised cell number: 0.93
[10]; [33]
  fold change: 0.945 (inactive)
[10]; [30]
  fold change: 1.32
[10]; [31]
  cell count: 11300
[10]; [32]
  cell count: 11900

## C=CC[C@]1(O)CCC2C3CCC4=CC(=O)CCC4=C3C=C[C@@]21C (stereo partly specified)
[8]
  parasite load remaining: 26.4% (inactive)
  viability: 98.9%
[9]
  red/green cell ratio (normalised): 0.86 (inactive)
[9]; [28]
  normalised cell number: 0.92
[9]; [29]
  normalised cell number: 0.79
[10]; stronger effect = lower value
  fold change: 0.89 (inactive)
[10]; [30]
  fold change: 1.39
[10]; [31]
  cell count: 10300
[10]; [32]
  cell count: 11500

## Cc1ccc(C[N+](C)(C)C)o1
[14]
  remaining activity: 126% (inactive)
[26]
  activity remaining: 106% (inactive)
[10]; [33]
  fold change: 0.971 (inactive)
[10]; [30]
  fold change: 0.883
[10]; [31]
  cell count: 9440
[10]; [32]
  cell count: 9720
[27]
  luciferase signal: 100 AU (inactive)
[25]
  z-score: 0.545 (inactive)

## C#C[C@@H]1CC2C3CCC4=C[C@@H](OC(C)=O)CCC4C3CC[C@]2(C)[C@H]1OC(C)=O (stereo partly specified)
[8]
  parasite load remaining: 19.4% (inactive)
  viability: 101%
[9]
  red/green cell ratio (normalised): 0.9 (inactive)
[9]; [28]
  normalised cell number: 1.25
[9]; [29]
  normalised cell number: 1.12
[10]; stronger effect = lower value
  fold change: 0.854 (inactive)
[10]; [30]
  fold change: 3.71
[10]; [31]
  cell count: 11300
[10]; [32]
  cell count: 13200
